Data taken from PubChem BioAssay (NCATS).
Records with an inconclusive call do not appear. Calls of active or inactive are those of the source. Calls follow the shape of the dose curve; as a rule, active = well fitted curve in the direction sought with a large enough effect; inconclusive = small, poorly fitted or top-dose-only effect, or another doubt; inactive = no such curve, though single readings can be large; an effect the other way counts as inactive or inconclusive. Positions of bridges follow the written chain, without caps; N, C: chain ends. Non-standard residues stand in square brackets, D forms with d. Residues, ends and D or L forms follow the SMILES beside them. ξ: configuration not given here. *: point of attachment. Octanoyl(6-Me) = CCC(C)CCCCC(=O)*; ξThr(3R) = C[C@@H](O)C(N)C(=O)O; dDab = NCC[C@@H](N)C(=O)O; Dab = NCC[C@H](N)C(=O)O

Legend:
[1] = qHTS of pediatric cancer cell lines to identify multiple opportunities for drug repurposing: Primary screen for SK-N-MC cells (AID 1347093); also: potency is read from the fitted curve at half-maximal effect;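 as to activity change, negative = cytotoxic: series mostly up to about 46 µM; plate controls were DMSO neutral control for no effect and bortezomib for full effect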
In short: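 Metabolically active cells were quantified by ATP-dependent luminescence (CellTiter-Glo, 15 min at room temperature) following 48 h treatment. Cells had been plated at 500-1,000 per well and settled for 5 h beforehand.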

[2] = qHTS of pediatric cancer cell lines to identify multiple opportunities for drug repurposing: Primary screen for BT-37 cells (AID 1347094); also: potency is read from the fitted curve at half-maximal effect
In short: (§1)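 Following a 5-hour attachment period, cells at 500-1,000/well received compounds and were cultured for 48 hours. CellTiter-Glo was added and luminescence read to estimate viable, metabolically active cells.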

[3] = qHTS of pediatric cancer cell lines to identify multiple opportunities for drug repurposing: Primary screen for U-2 OS cells (AID 1347096);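 also: plate controls were DMSO wells for no effect and bortezomib positive control wells for full effect; nearly all actives have a fitted effect of over 50% in size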
In short: (§2)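 Cells (500-1,000/well) rested 5 h, then received compounds for 48 h; metabolically active cells were measured by CellTiter-Glo luminescence. Final concentrations spanned up to 46 µM (MIPE, 11-point) or 0.59 nM-46 µM (NPC, 8-point) in primary screens, 11-point in follow-ups.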

[4] = qHTS of pediatric cancer cell lines to identify multiple opportunities for drug repurposing: Primary screen for Saos-2 cells (AID 1347097); also: nearly all actives have a fitted effect of over 40% in size; also: potency is read from the fitted curve at half-maximal effect
In short: as §1

[5] = qHTS of pediatric cancer cell lines to identify multiple opportunities for drug repurposing: Primary screen for SK-N-SH cells (AID 1347098); also: nearly all actives have a fitted effect of over 65% in size; also: potency is read from the fitted curve at half-maximal effect;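 as to activity change, negative = cytotoxic: DMSO served as neutral control and bortezomib at 2.3 µM as positive control; % is scaled to controls: 0 for no effect and ±100 for the full control effect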
In short: as §2

[6] = qHTS of pediatric cancer cell lines to identify multiple opportunities for drug repurposing: Primary screen for BT-12 cells (AID 1347101); also: nearly all actives have a fitted effect of over 25% in size; also: potency is read from the fitted curve at half-maximal effect
In short: as §2

[7] = qHTS of pediatric cancer cell lines to identify multiple opportunities for drug repurposing: Primary screen for OHS-50 cells (AID 1347103); also: nearly all actives have a fitted effect of over 40% in size; also: potency is read from the fitted curve at half-maximal effect;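 as to activity change, negative = cytotoxic: plate controls were DMSO neutral control for no effect and bortezomib positive control for full effect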
In short: as §2

[8] = qHTS of pediatric cancer cell lines to identify multiple opportunities for drug repurposing: Primary screen for RD cells (AID 1347104); also: nearly all actives have a fitted effect of over 55% in size; also: potency is read from the fitted curve at half-maximal effect
In short: as §1

[9] = qHTS of pediatric cancer cell lines to identify multiple opportunities for drug repurposing: Primary screen for MG 63 (6-TG R) cells (AID 1347105); also: nearly all actives have a fitted effect of over 50% in size; also: potency is read from the fitted curve at half-maximal effect; as to activity change, negative = cytotoxic: % is scaled to controls: 0 for no effect and ±100 for the full control effect
In short: as §1

[10] = qHTS of pediatric cancer cell lines to identify multiple opportunities for drug repurposing: Primary screen for control Hh wild type fibroblast cells (AID 1347106); also: nearly all actives have a fitted effect of over 55% in size; also: potency is read from the fitted curve at half-maximal effect;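 as to activity change, negative = cytotoxic: series mostly up to about 46 µM; % is scaled to controls: 0 for no effect and ±100 for the full control effect; a drop in luminescence marks cytotoxicity and a rise apparent proliferation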
In short: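 Viability after 48 h compound treatment at 37C, 500-1,000 cells/well, read as ATP luminescence with CellTiter-Glo. Primary screens used 11-point (MIPE, 0.78 nM-46 µM) or 8-point (NPC, 0.59 nM-46 µM) final concentrations; follow-up screens used 11-point dilutions.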

[11] = qHTS of pediatric cancer cell lines to identify multiple opportunities for drug repurposing: Primary screen for Rh30 cells (AID 1347107); also: nearly all actives have a fitted effect of over 75% in size; also: potency is read from the fitted curve at half-maximal effect; as to activity change, negative = cytotoxic: series mostly up to about 46 µM; % is scaled to controls: 0 for no effect and ±100 for the full control effect
In short: as §2

[12] = qHTS of pediatric cancer cell lines to identify multiple opportunities for drug repurposing: Confirmatory screen for NB1643 cells (AID 1347109); also: potency is read from the fitted curve at half-maximal effect; nearly all actives have a fitted effect of over 45% in size
In short: as §2

[13] = qHTS of pediatric cancer cell lines to identify multiple opportunities for drug repurposing: Confirmatory screen for A673 cells (AID 1347110);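 also: potency is read from the fitted curve at half-maximal effect; cells exposed to compound for 48 h before the viability read; nearly all actives have a fitted effect of over 65% in size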
In short: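 A673 cells at 500-1,000 cells/well were dosed 5 h after plating, in dilution series up to 46 uM final; primary runs used 8 or 11 points and confirmatory runs used 11 points. Viability was read by CellTiter-Glo luminescence after 48 h, against DMSO and 2.3 uM bortezomib controls.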

[14] = qHTS of pediatric cancer cell lines to identify multiple opportunities for drug repurposing: Primary screen for A673 cells (AID 1347092); also: nearly all actives have a fitted effect of over 45% in size; also: potency is read from the fitted curve at half-maximal effect; as to activity change, negative = cytotoxic: % is scaled to controls: 0 for no effect and ±100 for the full control effect
In short: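 A673 cells (500-1,000 cells/well) were treated 48 hours at 37 degrees C with compounds at 11-point (0.78 nM to 46 µM) or 8-point (0.59 nM to 46 µM) dilutions. Viability read by CellTiter-Glo luminescence; concentration-response curves fitted.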

[15] = qHTS of pediatric cancer cell lines to identify multiple opportunities for drug repurposing: Primary screen for NB-EBc1 cells (AID 1347095);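 as to activity change, negative = cytotoxic: plate controls were DMSO neutral control for no effect and bortezomib for full effect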
In short: as §1

[16] = qHTS of pediatric cancer cell lines to identify multiple opportunities for drug repurposing: Primary screen for NB1643 cells (AID 1347099); also: nearly all actives have a fitted effect of over 50% in size; also: potency is read from the fitted curve at half-maximal effect;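 as to activity change, negative = cytotoxic: plate controls were DMSO neutral control for no effect and bortezomib positive control for full effect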
In short: as §1

[17] = qHTS of pediatric cancer cell lines to identify multiple opportunities for drug repurposing: Primary screen for LAN-5 cells (AID 1347100); also: potency is read from the fitted curve at half-maximal effect;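 as to activity change, negative = cytotoxic: plate controls were DMSO neutral control for no effect and bortezomib positive control for full effect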
In short: as §2

[18] = qHTS of pediatric cancer cell lines to identify multiple opportunities for drug repurposing: Primary screen for Rh41 cells (AID 1347108); also: nearly all actives have a fitted effect of over 70% in size; also: potency is read from the fitted curve at half-maximal effect;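 as to activity change, negative = cytotoxic: series mostly up to about 46 µM; luminescence drop marks cytotoxic hits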
In short: as §1

[19] = qHTS of pediatric cancer cell lines to identify multiple opportunities for drug repurposing: Primary screen for Rh18 cells (AID 1347102); also: % is scaled to controls: 0 for no effect and ±100 for the full control effect; nearly all actives have a fitted effect of over 65% in size
In short: as §2

Cc1cnc(Nc2ccc(N3CCN(C)CC3)cc2)nc1Nc1cccc(S(=O)(=O)NC(C)(C)C)c1
active: Potency [1] 1.05 µM | Potency [2] 21.7 µM | Potency [4] 4.69 µM | Potency [5] 3.04 µM | Potency [6] 21.7 µM | Potency [7] 1.09 µM | Potency [8] 5.26 µM | Potency [9] 7.43 µM | Potency [10] 16.6 µM | Potency [11] 5.9 µM | Potency [12] 4.65 µM | Potency [13] 4.65 µM
inactive: Potency [3]

C=CC[C@@H]1C=C(C)C[C@H](C)C[C@H](OC)[C@H]2O[C@@](O)(C(=O)C(=O)N3CCCC[C@H]3C(=O)O[C@H](C(C)=C[C@@H]3CC[C@H](O)[C@H](OC)C3)[C@@H](C)[C@@H](O)CC1=O)[C@@H](C)C[C@@H]2OC
active: Potency [1] 8.33 µM | Potency [2] 1.72 µM | Potency [4] 1.87 µM | Potency [5] 6.07 µM | Potency [7] 6.11 µM
inactive: Potency [14] | Potency [15] | Potency [3] | Potency [10] | Potency [11]

C=CC(=O)Nc1cc(NC(=O)c2ccc(C)c(NC(=O)c3ccno3)c2)cc(C(F)(F)F)c1
active: Potency [1] 10.5 µM | Potency [2] 27.3 µM | Potency [4] 18.7 µM | Potency [5] 24.1 µM | Potency [16] 18.7 µM | Potency [17] 16.6 µM | Potency [8] 33.2 µM | Potency [18] 20.9 µM

CC(C)n1cnc2c(NCCc3ccc(O)cc3)nc(-c3csc4ccccc34)nc21
inactive: Potency [3] | Potency [10]
active: Potency [14] 1.18 µM | Potency [1] 3.32 µM | Potency [5] 4.29 µM | Potency [16] 3.32 µM | Potency [8] 11.8 µM | Potency [9] 18.7 µM | Potency [11] 18.7 µM | Potency [18] 11.8 µM

Cc1coc2c1C(=O)C(=O)c1c-2ccc2c(C)cccc12
inactive: Potency [14] | Potency [1] | Potency [5] | Potency [16] | Potency [17] | Potency [7] | Potency [9] | Potency [10] | Potency [11] | Potency [18]

c1ccc(CNc2nc(NCc3ccccc3)c3ccccc3n2)cc1
active: Potency [14] 4.69 µM | Potency [1] 11.8 µM | Potency [15] 23.5 µM | Potency [4] 18.7 µM | Potency [5] 6.81 µM | Potency [16] 18.7 µM | Potency [17] 20.9 µM | Potency [6] 24.3 µM | Potency [7] 30.6 µM | Potency [8] 16.6 µM | Potency [11] 23.5 µM | Potency [18] 18.7 µM

N#Cc1c(C2CCNCC2)cc(-c2c(O)cccc2OCC2CC2)nc1N
inactive: Potency [10]
active: Potency [14] 18.7 µM | Potency [1] 1.05 µM | Potency [15] 18.7 µM | Potency [5] 21.5 µM | Potency [7] 15.3 µM | Potency [18] 14.8 µM

CC(C=CC=C(C)C=CC1=C(C)CCCC1(C)C)=CC=CC=C(C)C=CC=C(C)C=CC1=C(C)CCCC1(C)C
active: Potency [1] 7.43 µM | Potency [8] 29.6 µM
inactive: Potency [2] | Potency [3] | Potency [19] | Potency [10]

CCC(C=C[C@@H]1OC(=O)C=C[C@H]1C)=C[C@H](C)CC=CC(C)=C[C@@H](C)C(=O)[C@@H](C)[C@H](O)[C@@H](C)CC(C)=CC(=O)O
active: Potency [14] 0.0247 µM | Potency [1] 0.0247 µM | Potency [2] 0.0102 µM | Potency [15] 0.0247 µM | Potency [5] 0.0403 µM | Potency [16] 0.0277 µM | Potency [6] 0.0322 µM | Potency [7] 0.128 µM | Potency [8] 0.0782 µM | Potency [13] 0.0322 µM
inactive: activity change, negative = cytotoxic [3] 13.2% [at 1.86 µM] | activity change, negative = cytotoxic [11] -1.27% [at 1.86 µM]

CCC(C)CCCCC(=O)N[C@@H](CCN)C(=O)NC(C(=O)N[C@H](CCN)C(=O)N[C@@H]1CCNC(=O)C([C@@H](C)O)NC(=O)[C@@H](CCN)NC(=O)[C@@H](CCN)NC(=O)[C@@H](CC(C)C)NC(=O)[C@H](Cc2ccccc2)NC(=O)[C@H](CCN)NC1=O)[C@@H](C)O (stereo partly drawn) ({Octanoyl(6-Me)}-[Dab][ξThr(3R)][dDab][dDab][Dab]F[dL][dDab][dDab][ξThr(3R)]; lactam 4-C)
inactive: Potency [14] | Potency [1] | Potency [2] | Potency [3] | Potency [4] | Potency [5] | Potency [17] | Potency [6] | Potency [19] | Potency [7] | Potency [8] | Potency [9] | Potency [10] | Potency [11] | Potency [18]

C[C@]12CCC(=O)C=C1[C@@H]1CC1[C@H]1[C@H]3[C@@H]4C[C@H]4[C@@]4(CCC(=O)O4)[C@@]3(C)CC[C@H]12 (stereo partly specified)
active: Potency [7] 19.3 µM
inactive: Potency [14] | Potency [2] | Potency [15] | Potency [3] | Potency [4] | Potency [5] | Potency [16] | Potency [19] | Potency [8] | Potency [9] | Potency [10] | Potency [11] | Potency [18]

Cc1ccc(-n2[nH]c(C)c(N=Nc3cccc(-c4cccc(C(=O)O)c4)c3O)c2=O)cc1C
inactive: Potency [10]
active: Potency [14] 13.3 µM | Potency [1] 14.8 µM | Potency [2] 19.5 µM | Potency [15] 6.62 µM | Potency [4] 13.3 µM | Potency [7] 17.4 µM | Potency [9] 21.1 µM | Potency [18] 18.7 µM

O=C(O)CCCCC(CCSCc1ccccc1)SCc1ccccc1 (stereo unspecified)
active: Potency [1] 9.35 µM | Potency [16] 10.5 µM | Potency [8] 33.2 µM
inactive: Potency [2] | Potency [15] | Potency [3] | Potency [6] | Potency [10]

c1ccc2c(Oc3nc(Nc4ccc(N5CCOCC5)cc4)c4ncn(C5CCCCC5)c4n3)cccc2c1
active: Potency [1] 11.8 µM
inactive: Potency [2] | Potency [3] | Potency [4] | Potency [5] | Potency [16] | Potency [17] | Potency [8] | Potency [10] | Potency [11] | Potency [18]

COC(=O)C1C2CC3c4[nH]c5cc(OC)ccc5c4CCN3CC2CC(OC(=O)c2cc(OC)c(OC)c(OC)c2)C1OC (stereo unspecified)
inactive: Potency [17] | Potency [9] | Potency [10] | Potency [11]
active: Potency [1] 3.72 µM | Potency [4] 18.7 µM | Potency [7] 27.3 µM | Potency [13] 3.29 µM

O=C1CSC(=O)N1C(CCc1ccncc1)COc1ccc(-c2cccc([N+](=O)[O-])c2)cc1 (stereo unspecified)
active: Potency [1] 10.5 µM | Potency [2] 15.3 µM | Potency [15] 18.7 µM | Potency [5] 4.82 µM | Potency [17] 14.8 µM | Potency [6] 6.85 µM | Potency [7] 4.85 µM
inactive: Potency [4] | Potency [19] | Potency [10]

N#Cc1ccc(COC[C@H]2O[C@@H](n3c(NCc4ccc(Cl)c(Cl)c4)nc4c(N)ncnc43)[C@@H](O)[C@@H]2O)cc1
active: Potency [14] 7.43 µM | Potency [1] 20.9 µM | Potency [5] 19.2 µM | Potency [16] 18.7 µM | Potency [17] 16.6 µM | Potency [7] 6.85 µM
inactive: Potency [9] | Potency [10]
